Compounds without any hit were thinned out: in the full panel of roughly 83,000, 20% have a hit.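 For each line, cells grew in 96-well plates with the test compound present at a single concentration for 48 hours.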 Values without a mark were called inactive. The source made the active and inactive calls. The calls were made as follows: active = growth percent below 10; inactive = the rest.
Tests used:
Assay in all cases: NCI-60 one-dose screen, 48 h (100 = growth as untreated, 0 = no growth, -100 = all killed)
Conditions in all cases: 10 µM unless noted
[1] = test system: HCT-15 colon
[2] = test system: HT29 colon
[3] = test system: SNB-75 CNS
[4] = test system: SNB-19 CNS
[5] = test system: U251 CNS
[6] = test system: PC-3 prostate
[7] = test system: SK-MEL-5 melanoma
[8] = test system: UACC-62 melanoma
[9] = test system: LOX IMVI melanoma
[10] = test system: SK-MEL-2 melanoma
[11] = test system: EKVX NSCLC
[12] = test system: SN12C renal
[13] = test system: UO-31 renal
[14] = test system: TK-10 renal
[15] = test system: ACHN renal
[16] = test system: CAKI-1 renal
[17] = test system: A498 renal
[18] = test system: CCRF-CEM leukemia
[19] = test system: MOLT-4 leukemia
[20] = test system: SK-MEL-28 melanoma

`O=C1/C=C/[C@@H](O)[C@@H]2C[C@@H](O)C[C@H]2/C=C/CCC[C@H](CCc2cccc3ccccc23)O1` was tested, and the growth [1] was 7.46% (active), the growth [2] was 3.87% (active) and the growth [3] was 33%. For the same compound, the growth [4] was 30.1%, the growth [5] was 23.8% and the growth [6] was 20.6%. For the same compound, the growth [7] was -95.9% (active), the growth [8] was 11.9% and the growth [9] was -55.9% (active). The growth [10] was -9.52% (active), the growth [11] was 13.3% and the growth [12] was 5.88% (active). The growth [13] was 4.61% (active), the growth [14] was -0.338% (active) and the growth [15] was 6.35% (active). The growth [16] was -17.9% (active), the growth [17] was -35.6% (active) and the growth [18] was 7.69% (active). The growth [19] was -36.2% (active).

In the case of `COc1cc(NCCCCCNC(C)(C)C)c2ncccc2c1`, the growth [1] is reported as 91.2%, the growth [2] is reported as 85.9% and the growth [3] is reported as 53.2%. For the same compound, the growth [4] was 91.7%, the growth [5] was 100% and the growth [6] was 76.4%. The growth [7] was 100%, the growth [8] was 89.6% and the growth [9] was 93.7%. It also gave a growth [10] of 113%, a growth [11] of 95.9% and a growth [12] of 86.7%. For the same compound, the growth [13] was 75.8%, the growth [14] was 95.7% and the growth [15] was 104%. For the same compound, the growth [16] was 78.7%, the growth [17] was 103% and the growth [18] was 51.8%. It also gave a growth [19] of 105%.

With `OCc1cnccc1NCCCOc1ccccc1` the growth [1] was 105%, the growth [2] was 102% and the growth [3] was 99.6%. The growth [4] was 94.9%, the growth [5] was 98.2% and the growth [6] was 96%. For the same compound, the growth [7] was 97.1%, the growth [8] was 90.5% and the growth [9] was 99.4%. The growth [10] was 107%, the growth [11] was 105% and the growth [12] was 94.3%. It also gave a growth [13] of 87.9%, a growth [14] of 92.5% and a growth [15] of 108%. It also gave a growth [16] of 95.7%, a growth [17] of 91.9% and a growth [18] of 88.8%. For the same compound, the growth [19] was 96.6%.

In the case of `CC(=O)[C@H]1CCC/C=C/[C@@H]2C[C@H](O)C[C@H]2[C@H](O)/C=C/C(=O)O1`, the growth [1] is reported as 11.9%, the growth [2] is reported as 4.12% (active) and the growth [3] is reported as 38.4%. It also gave a growth [4] of 28.6%, a growth [5] of 20.5% and a growth [6] of 27.6%. For the same compound, the growth [7] was -94% (active), the growth [8] was 12.3% and the growth [9] was -63% (active). The growth [10] was -14.3% (active), the growth [11] was 6.77% (active) and the growth [12] was 9.7% (active). The growth [13] was 1.16% (active), the growth [14] was 30.8% and the growth [15] was 5.56% (active). For the same compound, the growth [17] was -42.8% (active), the growth [18] was 9.09% (active) and the growth [19] was -41.3% (active).

`O=C1Nc2cc(-c3cccc(O)c3)ccc2/C1=C/c1ccc[nH]1` was tested, and the growth [1] was 9.89% (active), the growth [2] was 83.3% and the growth [3] was -13.7% (active). For the same compound, the growth [4] was 43.4%, the growth [5] was 25.9% and the growth [6] was 35.4%. The growth [7] was 6.19% (active), the growth [8] was 24.1% and the growth [9] was 7.66% (active). The growth [10] was 3.73% (active), the growth [11] was 22.6% and the growth [12] was 15.5%. For the same compound, the growth [13] was -1.56% (active), the growth [14] was 16.4% and the growth [15] was 11%. For the same compound, the growth [16] was 5.88% (active), the growth [18] was 13.4% and the growth [19] was 15.4%.

With `COc1ccc(C(=O)c2cc(OC)c(OC)c(OC)c2)cc1O` the growth [1] was 3.56% (active), the growth [2] was 14.7% and the growth [3] was -0.83% (active). For the same compound, the growth [4] was 28.5%, the growth [5] was 20.5% and the growth [6] was 20.4%. The growth [7] was -59.7% (active), the growth [8] was 45.2% and the growth [9] was 15.4%. It also gave a growth [10] of 59.6%, a growth [11] of 43.8% and a growth [12] of 15.2%. It also gave a growth [13] of 32.7%, a growth [14] of 65.3% and a growth [15] of 25.6%. For the same compound, the growth [16] was 37.2%, the growth [17] was 75% and the growth [18] was 5.92% (active). The growth [19] was 15.4%.

With `O=C1c2cccc3c(-c4ccc5c(c4)ncn5C4CCCCC4)ccc(c23)C(=O)N1CCO` the growth [1] was 98.5%, the growth [2] was 83.6% and the growth [3] was 86.6%. It also gave a growth [4] of 98.1%, a growth [5] of 93.2% and a growth [6] of 85%. The growth [7] was 62%, the growth [8] was 74.4% and the growth [9] was 87.4%. The growth [10] was 89.5%, the growth [11] was 76.4% and the growth [12] was 93.8%. The growth [13] was 62.1%, the growth [15] was 94.7% and the growth [16] was 77.5%. It also gave a growth [17] of 103%, a growth [18] of 79% and a growth [19] of 71.9%.

In the case of `COc1ccc(C(=O)c2cc(C)c(OC)c(C)c2)c(OC)c1NC(C)=O`, the growth [1] is reported as 16.3%, the growth [2] is reported as 3.24% (active) and the growth [3] is reported as 56.2%. The growth [4] was 22.9%, the growth [5] was 21.4% and the growth [6] was 20.9%. It also gave a growth [7] of 20.6%, a growth [8] of 31.6% and a growth [9] of 32%. For the same compound, the growth [10] was 26%, the growth [11] was 56% and the growth [12] was 34.8%. It also gave a growth [13] of 40%, a growth [14] of 51.9% and a growth [15] of 24.9%. The growth [16] was 42.4%, the growth [18] was 20.8% and the growth [19] was 38.7%.

Compound `O=C1Nc2cc(-c3ccc(NS(=O)(=O)c4ccccc4)cc3)ccc2/C1=C/c1ccc[nH]1` has a growth [1] of 62.9%, a growth [2] of 84.2% and a growth [3] of 98.5%. The growth [4] was 98.1%, the growth [5] was 97.9% and the growth [6] was 82.5%. For the same compound, the growth [7] was 91.2%, the growth [8] was 89.3% and the growth [9] was 69.3%. The growth [10] was 112%, the growth [11] was 28.9% and the growth [12] was 96.2%. The growth [13] was 69.2%, the growth [14] was 68.9% and the growth [15] was 88.5%. It also gave a growth [16] of 82.9%, a growth [18] of 63.9% and a growth [19] of 73.1%.

`C=CCN1C(=O)/C(=C/C(=O)OC)S/C1=N\NC(=O)c1cc2ccc1/C=C\c1ccc(cc1)/C=C\2` gave a growth [1] of 66.9%, a growth [2] of 46% and a growth [3] of 78.1%. It also gave a growth [4] of 84.7%, a growth [5] of 81.8% and a growth [6] of 48.4%. It also gave a growth [7] of 92.5%, a growth [8] of 77.2% and a growth [9] of 78.8%. The growth [10] was 97.3%, the growth [11] was 90.8% and the growth [12] was 86.9%. The growth [13] was 75.4%, the growth [14] was 108% and the growth [15] was 87.9%. It also gave a growth [16] of 87.8%, a growth [18] of 22.9% and a growth [19] of 35.4%.

`Cc1c(C(=O)NCCC(=O)NO)sc2ncnc(Nc3ccc(NC(=O)Nc4cccc(C(F)(F)F)c4)cc3)c12` was tested, and the growth [1] was 101%, the growth [2] was 110% and the growth [3] was 78.8%. For the same compound, the growth [4] was 93.6%, the growth [5] was 80.2% and the growth [6] was 100%. It also gave a growth [7] of 97.1%, a growth [8] of 99.6% and a growth [9] of 94.5%. The growth [10] was 109%, the growth [11] was 90.8% and the growth [12] was 100%. For the same compound, the growth [13] was 87.1%, the growth [14] was 140% and the growth [15] was 102%. It also gave a growth [16] of 99.3%, a growth [18] of 98.8% and a growth [19] of 106%.

In the case of `O=C1c2ccc3c4c(ccc(c24)C(=O)N1CCCNCc1ccccc1)C(=O)N(CCCNCc1ccccc1)C3=O`, the growth [1] is reported as -57.7% (active), the growth [2] is reported as -63.5% (active) and the growth [3] is reported as -97.2% (active). For the same compound, the growth [4] was -75.5% (active), the growth [5] was -87.7% (active) and the growth [6] was -65.4% (active). For the same compound, the growth [7] was -99.2% (active), the growth [8] was -71.1% (active) and the growth [9] was -75.6% (active). For the same compound, the growth [10] was -82.9% (active), the growth [11] was -39.2% (active) and the growth [12] was -88% (active). For the same compound, the growth [13] was -48.6% (active), the growth [14] was -84.2% (active) and the growth [15] was -53.5% (active). For the same compound, the growth [16] was -19.6% (active), the growth [18] was -30.5% (active) and the growth [19] was -32.3% (active).

`COc1cc2nc(-c3ccc(Cl)cc3)cc(OCCCN3CCOCC3)c2cc1OC` was tested, and the growth [1] was 19.2%, the growth [2] was 22.3% and the growth [3] was 37.5%. It also gave a growth [4] of 73.5%, a growth [5] of 47.3% and a growth [6] of 54%. For the same compound, the growth [7] was -52.6% (active), the growth [8] was -20.9% (active) and the growth [9] was -56% (active). For the same compound, the growth [10] was 73.1%, the growth [11] was 55.7% and the growth [12] was 38.4%. It also gave a growth [13] of 59.6%, a growth [14] of 97.9% and a growth [15] of 40.6%. For the same compound, the growth [16] was -12% (active), the growth [18] was 61.4% and the growth [19] was 56.4%.

In the case of `O=C1Nc2ccccc2/C1=C\c1c(-c2ccc(F)cc2)nc2ccccn12`, the growth [1] is reported as 58.2%, the growth [2] is reported as 58.7% and the growth [3] is reported as 71.3%. For the same compound, the growth [4] was 77.7%, the growth [5] was 93.3% and the growth [6] was 62.5%. It also gave a growth [7] of 58%, a growth [8] of 65.1% and a growth [20] of 87.2%. The growth [10] was 75.5%, the growth [11] was 45.6% and the growth [12] was 82.5%. It also gave a growth [13] of 41%, a growth [14] of 109% and a growth [15] of 54.9%. For the same compound, the growth [16] was 44.3%, the growth [17] was 70.8% and the growth [18] was 67.9%. The growth [19] was 57%.

For `CC(=O)O[C@H]1Cc2c([nH]c3ccccc23)[C@@H](c2ccc(Cl)cc2)N1C(=O)CCNC(C)(C)C`, the growth [1] was 69.9%, the growth [2] was 29% and the growth [3] was 42.6%. For the same compound, the growth [4] was 69.3%, the growth [5] was 50.6% and the growth [6] was 36.3%. The growth [7] was -79.5% (active), the growth [8] was 53.1% and the growth [20] was 8.92% (active). It also gave a growth [10] of 79.4%, a growth [11] of 67.2% and a growth [12] of 58.4%. For the same compound, the growth [13] was 23.7%, the growth [14] was 94.5% and the growth [15] was 64.5%. For the same compound, the growth [18] was 41% and the growth [19] was 28.6%.

For `COc1c(Cl)c2c(c(OC)c1OC)-c1ccc(SC)c(=O)cc1[C@@H](NC(=O)OCC(F)(F)F)CC2`, the growth [1] was 9.54% (active), the growth [2] was 13.5% and the growth [3] was 37.4%. For the same compound, the growth [4] was 29.4%, the growth [5] was 20.6% and the growth [6] was 24.7%. For the same compound, the growth [7] was -7.65% (active), the growth [8] was 34.4% and the growth [20] was 63%. The growth [10] was 46.3%, the growth [11] was 40% and the growth [12] was 24.2%. It also gave a growth [13] of 28.6%, a growth [14] of 44.5% and a growth [15] of 25.8%. For the same compound, the growth [16] was 15.6%, the growth [18] was 4.8% (active) and the growth [19] was 3.85% (active).
